USP30 inh – human USP30 deubiquitinase inhibition; AID 1645860; Q70CQ3; purified USP30, Ub-rhodamine cleavage fluorescence; inhibition, % at 25 µM; 47,000 tested, 5.3% active
USP8 inh – inhibitors of human USP8 deubiquitinase; 47,000 tested, 4.2% active; purified USP8, Ub-rhodamine cleavage fluorescence, 30 min; inhibition, % at 20 µM; AID 1645853
USP28 inh – human USP28 deubiquitinase inhibition; AID 1645857; inhibition, % at 25 µM; 47,000 tested, 3% active; purified USP28, Ub-rhodamine cleavage fluorescence, 30 min
USP10 inh – inhibitors of human USP10 deubiquitinase. Q14694. purified USP10, Ub-rhodamine fluorescence, 60 min. inhibition, % at 20 µM. 47,000 tested, 1.1% active
USP17 inh – human USP17-like deubiquitinase inhibition; purified USP17, Ub-rhodamine cleavage fluorescence, 3 h; inhibition, % at 50 µM; 47,000 tested, 6.5% active; AID 1645855
Target sequence (A8MUK1 whole entry, looked up): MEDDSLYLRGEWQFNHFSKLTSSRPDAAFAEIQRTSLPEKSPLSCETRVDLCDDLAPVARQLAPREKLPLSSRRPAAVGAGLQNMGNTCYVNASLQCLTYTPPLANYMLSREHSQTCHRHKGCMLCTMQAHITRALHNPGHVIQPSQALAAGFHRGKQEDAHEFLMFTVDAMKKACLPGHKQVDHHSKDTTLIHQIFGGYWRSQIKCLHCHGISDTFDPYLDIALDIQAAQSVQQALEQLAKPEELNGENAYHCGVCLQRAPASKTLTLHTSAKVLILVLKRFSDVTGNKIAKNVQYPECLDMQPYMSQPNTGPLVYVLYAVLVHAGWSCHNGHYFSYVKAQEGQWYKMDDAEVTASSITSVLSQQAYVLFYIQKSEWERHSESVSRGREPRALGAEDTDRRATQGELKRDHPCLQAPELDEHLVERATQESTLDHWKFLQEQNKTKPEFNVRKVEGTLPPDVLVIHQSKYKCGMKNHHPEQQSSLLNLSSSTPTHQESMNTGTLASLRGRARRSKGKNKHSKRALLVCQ
* marks the source's active call; other numbers are inactive results; / = no result shown. An excerpt weighted towards active compounds, which were near 14% of everything screened. Cut-off read from the data, not from the text of the source: active = inhibition above about 30%; inactive = the rest.

SMILES	USP30 inh	USP8 inh	USP28 inh	USP10 inh	USP17 inh
COc1ccc(CCNC(=O)c2cc(-c3cccnc3)n[nH]2)cc1OC	16.8	25.0	18.0	2.6	0.1
COc1ccccc1NS(=O)(=O)c1ccc(-c2c(C)noc2C)cc1	-9.6	-3.9	2.2	1.6	-15.6
Cc1ccc(N(CC(=O)NCCN2CCOCC2)S(C)(=O)=O)c(C)c1	-2.1	2.1	-9.0	3.7	4.6
O=C(Nc1cccc(Cl)c1)c1cc(-c2cccnc2)n[nH]1	47.1*	82.8*	55.0*	46.7*	83.4*
CCOc1ccc(-n2ccnc(SCC(=O)Nc3ccccc3Cl)c2=O)cc1	-37.3	52.8*	13.5	-1.4	30.0*
Cc1ccc(Cn2c(C(=O)O)c(CNCc3ccco3)c3ccccc32)cc1	-18.8	8.2	13.0	24.9	35.1*
Cc1ccc(NC(=O)c2cc(=O)n(C)c3c2c(=O)n(C)c(=O)n3C)cc1C	-0.8	1.5	6.9	-2.8	43.6*
Cc1ccc(S(=O)(=O)NC2CC(=O)N(c3cccc(F)c3)C2)cc1 (centres undefined)	18.7	7.6	13.9	4.6	9.1
COc1ccc(OCCn2c(=O)c(C#N)c3n(c2=O)CCC3)cc1	-127.3	20.4	-45.2	-1.4	-21.9
CCOc1ccccc1NC(=O)CCn1cnc2ccccc2c1=O	10.1	-109.5	8.4	2.9	-25.8
O=C(N1CCOCC1)N1CCC2(CC1)CCN(c1ncccn1)CC2	2.9	1.1	0.0	3.9	8.8
Cn1c(N2CCCCCC2)nc2c1c(=O)n(Cc1ccc(Cl)cc1)c(=O)n2C	38.7*	-10.7	10.7	1.8	2.4
O=C(CSc1nnnn1-c1ccccc1)Nc1ccccc1	46.0*	9.9	15.3	5.2	50.8*
O=C(Nc1cc(-c2ccccc2)nn1C1CCS(=O)(=O)C1)c1ccc(F)cc1 (centres undefined)	-2.9	-41.2	3.3	-3.4	-8.3
CN1C(=O)c2cc(NC(=O)c3ccccc3)ccc2Oc2ccccc21	7.3	5.5	41.3*	4.2	13.1
COc1ccc(S(=O)(=O)Nc2ccc(Nc3ccc(-n4cccn4)nn3)cc2)cc1	61.7*	-33.2	12.2	6.9	47.1*
CCN1CCN(CCCNC(=O)c2ccc3c(=O)n(CCc4ccccc4)c(=O)[nH]c3c2)CC1	32.1*	10.6	13.4	-2.8	2.5
COc1cnc(CSc2ncccn2)cc1OCC(=O)Nc1cccc(F)c1	32.3*	-60.9	3.8	2.6	-6.6
Cc1cc(-c2cnc(N3CCCCC3)nc2C2CCN(c3cnccn3)CC2)on1	34.4*	6.4	8.4	-2.2	16.8
O=C(Nc1ccccc1)c1cn2c3c(cccc3c1=O)CC2	0.6	17.5	2.9	6.4	68.6*
COc1ccc(N2CCN(C(=O)c3cncc(NS(=O)(=O)c4ccc(F)cc4)c3)CC2)cc1	-8.9	42.3*	7.6	-2.5	11.3
CCc1ccc(NC(=O)CCCc2nc3cccnc3n2CCOC)cc1	-104.3	-26.9	-14.3	-5.0	-42.5
COc1ccccc1NC(=O)c1cc(S(=O)(=O)N2CCCc3ccccc32)ccc1F	11.3	-2.0	0.2	-1.5	42.9*
CN1[C@@H](CCC(=O)N2CCC(O)CC2)CNC(=O)[C@@H]2[C@H]1CCN2Cc1ccc(F)cc1	14.3	38.4*	12.5	-4.1	-64.9
O=C(NCCCN1CCCC1)c1ccc(CS(=O)(=O)c2ccc(Br)cc2)o1	-23.8	-3.5	-5.7	-3.5	39.7*
Fc1ccc(N2CCN(c3ncnc4nc[nH]c34)CC2)cc1	6.7	-10.7	-13.3	2.8	-2.2
Cc1cc(C)n2ncc(C(=O)N3CCN(c4ncccn4)CC3)c2n1	/	-2.1	/	0.0	8.4
O=C(NCc1ccc(F)cc1)C1CCN(S(=O)(=O)c2ccccc2)CC1	6.0	-4.3	-0.7	0.0	-5.2
Cc1ccc(Cn2c(C(=O)O)c(CNC3CCCC3)c3ccccc32)cc1	5.4	-14.1	-2.1	-3.6	-15.6
CC(C)CCn1c(N)c(-c2nc3ccccc3[nH]2)c2nc3ccccc3nc21	-95.0	13.3	-29.2	-6.7	-7.5

From PubChem
